Measured values from PubChem BioAssay (NCI).
Compounds without any hit were thinned out: in the full panel of roughly 83,000, 20% have a hit.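 Testing used 96-well plates and a 48-hour single-concentration exposure. Example: -40 means 40% of the starting cells died.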 Unmarked numbers belong to inactive results. Active and inactive are the calls of the source. The calls were made as follows: active = growth percent below 10; inactive = the rest.

Key:
Assay in all cases: NCI-60 one-dose screen, 48 h (100 = growth as untreated, 0 = no growth, -100 = all killed)
Conditions in all cases: 10 µM unless noted
[1] = system: SK-MEL-2 melanoma
[2] = system: EKVX NSCLC
[3] = system: SN12C renal
[4] = system: UO-31 renal
[5] = system: TK-10 renal
[6] = system: CAKI-1 renal
[7] = system: CCRF-CEM leukemia
[8] = system: MOLT-4 leukemia
[9] = system: A498 renal

Row | SMILES | growth [1] | growth [2] | growth [3] | growth [4] | growth [5] | growth [6] | growth [7] | growth [8] | growth [9]
1 | O=S(=O)(NCCNc1nccc(-c2c(-c3cccc(F)c3)nc3sccn23)n1)c1ccccc1 | 51.8% | 53.3% | 40.3% | 15.4% | 59.5% | 39.1% | 33.6% | 16.6% | –
2 | O=C(/C=C/c1ccc(F)cc1)c1ccc(NC(=O)N2CCN(c3cc4c(cc3F)c(=O)c(C(=O)O)cn4C3CC3)CC2)cc1 | 105% | 94.5% | 92.6% | 77.9% | 92.5% | 95.2% | 90.9% | 99.5% | –
3 | Nc1c(S(=O)(=O)O)cc2c3c(cccc13)C(=O)OC2=O | 51% | 91.5% | 98.9% | 86.7% | 127% | 79.9% | 102% | 88.9% | 106%
4 | C#Cc1cccc(NC(=O)c2cccc(NC(=O)CCl)c2)c1 | 30.8% [8.25 µM] | 86.1% [8.25 µM] | -65.9% [8.25 µM] (active) | -98.9% [8.25 µM] (active) | -72.4% [8.25 µM] (active) | 0.818% [8.25 µM] (active) | 8.26% [8.25 µM] (active) | – | 46.6% [8.25 µM]
5 | O=C(Cn1c(C(=O)c2ccccc2)nc2ccccc21)c1ccc(F)cc1 | 60.7% | 83.2% | 77.9% | 80.6% | 67.7% | 42.6% | 57.1% | 21.3% | 86.5%
6 | Cc1cnc(C(=O)Nc2nc3ccc(S(=O)(=O)Nc4ccc(C5(C(F)(F)F)CC5)cc4)cc3[nH]2)cn1 | 37.9% | 59.1% | 34.5% | 38.7% | 32.1% | 22.6% | 11.1% | 20% | –
7 | COC(=O)c1ccc2c(c1)[n+](=O)c(C(C)=O)c(C(F)(F)F)n2[O-] | -31.9% (active) | -46.3% (active) | -34% (active) | -82% (active) | 25.9% | -78.5% (active) | – | – | 6.79% (active)
8 | CCCCN1C=CCN(CCCC)C1 | 24.4% | 47.5% | 34.8% | 74.6% | 56.8% | 86% | 87.2% | – | 78.4%
9 | CCCCCOc1ccc(/C=N/Nc2cc(C)nc3ccc(Cl)cc23)cc1 | 93.1% | 66.7% | -88.1% (active) | -99.6% (active) | -22.5% (active) | 28.7% | 1.69% (active) | -38.9% (active) | –
10 | O=C(Nc1ccc(Cl)cc1)c1cc(NCc2cc(O)ccc2O)ccc1O | 78.8% | 94.1% | 76.1% | 52.2% | 97.3% | 99.5% | 5.54% (active) | 59.8% | –
11 | N#C/C(=C\c1ccc(C(F)(F)F)cc1)c1cc2ccccc2[nH]1 | 96.1% | 97.6% | 99.2% | 92.9% | 140% | 83.6% | 98.1% | 91.5% | 90.3%
12 | CNC(=O)c1cncc(Cn2nc(C)c(NC(=O)c3ccc(COc4ccc(C(F)(F)F)cc4C)cc3)c2C)c1 | 48.8% | 46.5% | 69.1% | 58.6% | 61.9% | 60% | 69% | 41.7% | –
